Measured values published in PMC5540273 (PLoS ONE, 2017).

What was measured:
[1] = test system: AAK1; settings: concentration: 1 μM, replicates: in singlicate; n = 1
[2] = test system: ABL1-nonphosphorylated; settings: concentration: 1 μM, replicates: in singlicate; n = 1
[3] = test system: ABL1-phosphorylated; settings: concentration: 1 μM, replicates: in singlicate; n = 1
[4] = test system: ABL2; settings: concentration: 1 μM, replicates: in singlicate; n = 1
[5] = test system: T1, YSK4;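 also: kd values determined as follow-up on hits from a single-replicate KINOMEscan panel screen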
T1 construct: gene MAP3K19
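For %Inh in this document: KINOMEscan kinase panel screen.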

SMILES | %Inh [1] [%] | %Inh [2] [%] | %Inh [3] [%] | %Inh [4] [%] | Kd [5] [µM]
Cc1ccc(Oc2ccc(Nc3ncnc4cc[nH]c34)cc2C)cn1 | 0 | 19 | 0 | 0 | 
CCC(=O)c1c(-c2ccccc2)c2cc(Cl)ccc2c(=O)n1Cc1cc(S(C)(=O)=O)n(CC(F)F)n1 | 0 | 23 | 2 | 0 | 
O=C(Nc1n[nH]c2nc(-c3ccccc3)c(Cl)cc12)C1CC1 [SB-734909] | 28 | 76 | 57 | 0 | 7.7
CCCC(=O)Nc1n[nH]c2ncc(-c3cccc4ccccc34)cc12 [SB-642057] | 27 | 0 | 27 | 11 | 
CCn1c(-c2nonc2N)nc2ccccc21 [SB-693162/GW549034] | 29 | 53 | 27 | 0 | 0.01
O=C(NCc1cccs1)c1cc(C(=O)c2c(Cl)cccc2Cl)c[nH]1 [GW823670] | 0 | 18 | 27 | 0 | 
COC(=O)c1c(-c2ccccc2)c2cc(Br)ccc2c(=O)n1Cc1ccc(NC(=O)CCC(=O)O)cc1 | 13 | 38 | 0 | 18 | 
Fc1cccc(CSc2nnc(-c3ccc4c(c3)CCO4)o2)c1 | 25 | 20 | 7 | 22 | 
FC(F)(F)c1ccc(-c2ncn(CCCN3CCOCC3)c2-c2ccncc2)cc1 [SB-217780] | 7 | 44 | 0 | 8 | 
